Source: ChEMBL document CHEMBL4513146, “CO-ADD screening of Karazin Kharkiv National University (Ukraine) compounds”
Potency and affinity values are given separately.

Experiments:
Klebsiella pneumoniae = conditions: Concentration 32 ug.mL-1;; ASSAY_TEST Inhibition of Bacterial Growth; detection method Absorption (OD600); MEDIA CAMHB; plate type 384well; NBS; CORNING #3640; time 18 hr
Candida albicans = conditions: Concentration 32 ug.mL-1; ASSAY_TEST Inhibition of Fungal Growth; detection method Absorption (OD530)
Cryptococcus neoformans = conditions: Concentration 32 ug.mL-1; ASSAY_TEST Inhibition of Fungal Growth; detection method Resazurin; Absorption (OD600-OD570); plate type 384well; NBS; CORNING #3640

| SMILES | Inhibition (Klebsiella pneumoniae) [%] | Inhibition (Candida albicans) [%] | Inhibition (Cryptococcus neoformans) [%] |
| --- | --- | --- | --- |
| CCCCOc1ccc(-c2cc3c4nnc(SCC(=O)Nc5cc(C)ccc5OC)n4ccn3n2)cc1 | -4.93 | 45.46 | -16.58 |
| CC(=O)c1ccc(NC(=O)Cn2nc3ccc(-c4ccccc4)nn3c2=O)cc1 | 10.95 | 2.61 | -13.06 |
| O=C(Cn1nc2c3sc(N4CCCC4)nc3ncn2c1=O)Nc1ccc(F)c(Cl)c1 | 20.21 | 4.41 | -11.29 |
| Cc1nnc2c(SCC(=O)Nc3ccc(C#N)cc3)nc3ccccc3n12 | 5.06 | -1.44 | -16.12 |
| Cc1nnc2ccc(S(=O)(=O)N(CC(=O)OC(C)(C)C)c3ccc4c(c3)OCO4)cn12 | 6.34 | 5.98 | -4.94 |
| O=C(Cn1nc2c(N3CCOCC3)nccn2c1=O)Nc1cccc(C(F)(F)F)c1 | 0.9 | 5.11 | -4.42 |
| CCc1ccccc1NC(=O)Cn1nc2cc(C)nc(Nc3ccc(F)c(C)c3)n2c1=O | 11.82 | 5.42 | -2.36 |
| Cc1ccc(-c2cc3c4nn(CC(=O)Nc5ccc(F)cc5)c(=O)n4ccn3n2)cc1C | -3.72 | 22.53 | -20.65 |
| COc1ccccc1N1CCN(C(=O)Cn2nc3ccc(-c4ccc(Cl)cc4)nn3c2=O)CC1 | 12.66 | -1.54 | -12.15 |
| COc1ccc(CCn2c(=O)c3sccc3n3c(=O)n(CC(=O)c4ccccc4)nc23)cc1OC | 16.06 | 0.73 | -38.41 |
